# Data taken from PubChem BioAssay AID1159580 (chemical genetic matrix, 2015).
# Several values for one entry are separate records, joined by “and”; a condition that tells them apart may be missing. Equal values may be shown once. The campaign covered roughly 5,500 compounds. About 2,000 (36%) were called active. Roughly 18% stayed inconclusive and do not appear here. This is one part of the list. Values without a mark were called inactive. Cut-off read from the data, not from the text of the source: active = normalized growth mostly below about 0.91 (no sharp cut-off); inconclusive = no clear call, values can overlap the other calls; inactive = mostly above about 0.92.
# Assay: chemical genetic growth profiling, strain panel (AID 1159580);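 note: tested at 20 µM; growth read once vehicle control cultures reached saturation at 30 °C; 1 = growth at the plate median or of vehicle wells; lower values mean less growth of the strain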
# Details: S. cerevisiae deletion strains, growth OD
smiles,measurement,setting,value
CCOc1nc2cccc(C(=O)OC(C)OC(=O)OC3CCCCC3)c2n1Cc1ccc(-c2ccccc2-c2nn[nH]n2)cc1 (configuration not stated),normalized growth,"locus YAL013W, strain DEP1, active compounds read low",1
same,normalized growth,"locus YAL021C, strain ccr4, active compounds read low",1
same,normalized growth,"locus YAL026C, strain drs2, active compounds read low",1.03
same,normalized growth,"locus YAL030W, strain snc1, active compounds read low",1.02
same,normalized growth,"locus YBL061C, strain skt5, active compounds read low",1.01
same,normalized growth,"locus YBR009C, strain hhf1, active compounds read low",0.998
same,normalized growth,"locus YBR021W, strain FUR4, active compounds read low",1.03
same,normalized growth,"locus YBR023C, strain chs3, active compounds read low",1.03
same,normalized growth,"locus YBR171W, strain sec66, active compounds read low",1.05
same,normalized growth,"locus YBR229C, strain ROT2, active compounds read low",0.996
same,normalized growth,"locus YBR231C, strain swc5, active compounds read low",1.01
same,normalized growth,"locus YBR279W, strain paf1, active compounds read low",1.02
same,normalized growth,"locus YCL011C, strain gbp2, active compounds read low",1.02
same,normalized growth,"locus YCL016C, strain dcc1, active compounds read low",1.01
same,normalized growth,"locus YCL029C, strain bik1, active compounds read low",1.01
same,normalized growth,"locus YCL061C, strain MRC1, active compounds read low",1.02
same,normalized growth,"locus YCL069W, strain vba3, active compounds read low",1.05
same,normalized growth,"locus YCR088W, strain abp1, active compounds read low",1.03
same,normalized growth,"locus YDL005C, strain med2, active compounds read low",1.03
same,normalized growth,"locus YDL035C, strain GPR1, active compounds read low",0.977
same,normalized growth,"locus YDL040C, strain nat1, active compounds read low",1.02
same,normalized growth,"locus YDL074C, strain BRE1, active compounds read low",0.96
same,normalized growth,"locus YDL101C, strain DUN1, active compounds read low",0.998
same,normalized growth,"locus YDL134C, strain PPH21, active compounds read low",1.01
same,normalized growth,"locus YDL185W, strain tfp1, active compounds read low",0.999
same,normalized growth,"locus YDL192W, strain arf1, active compounds read low",1
same,normalized growth,"locus YDR001C, strain nth1, active compounds read low",1.03
same,normalized growth,"locus YDR069C, strain doa4, active compounds read low",1.04
same,normalized growth,"locus YDR101C, strain arx1, active compounds read low",1
same,normalized growth,"locus YDR137W, strain rgp1, active compounds read low",0.824 (active)
same,normalized growth,"locus YDR150W, strain NUM1, active compounds read low",1.01
same,normalized growth,"locus YDR159W, strain sac3, active compounds read low",1
same,normalized growth,"locus YDR162C, strain NBP2, active compounds read low",0.983
same,normalized growth,"locus YDR195W, strain ref2",0.994
same,normalized growth,"locus YDR297W, strain sur2, active compounds read low",0.994
same,normalized growth,"locus YDR318W, strain mcm21, active compounds read low",0.995
same,normalized growth,"locus YDR334W, strain swr1, active compounds read low",1.03
same,normalized growth,"locus YDR335W, strain msn5, active compounds read low",1.03
same,normalized growth,"locus YDR388W, active compounds read low",1
same,normalized growth,"locus YDR392W, strain spt3, active compounds read low",0.996
same,normalized growth,"locus YDR502C, strain sam2, active compounds read low",0.997
same,normalized growth,"locus YEL003W, strain gim4, active compounds read low",1.03
same,normalized growth,"locus YEL037C, strain rad23, active compounds read low",1.02
same,normalized growth,"locus YEL061C, strain CIN8 (second series), active compounds read low",1.02
same,normalized growth,"locus YEL061C, strain CIN8, active compounds read low",1
same,normalized growth,"locus YER015W, strain faa2, active compounds read low",1.02
same,normalized growth,"locus YER016W, strain bim1, active compounds read low",1.02
same,normalized growth,"locus YER110C, active compounds read low",0.997
same,normalized growth,"locus YER111C, strain swi4, active compounds read low",1.04
same,normalized growth,"locus YER155C, strain BEM2 (second series), active compounds read low",1.07
same,normalized growth,"locus YER155C, strain BEM2, active compounds read low",1.01
same,normalized growth,"locus YER167W, strain BCK2, active compounds read low",0.986
same,normalized growth,"locus YFR010W, strain ubp6, active compounds read low",1.04
same,normalized growth,"locus YGL078C, strain dbp3, active compounds read low",1.01
same,normalized growth,"locus YGL086W, strain mad1, active compounds read low",0.997
same,normalized growth,"locus YGL167C, strain pmr1, active compounds read low",1.03
same,normalized growth,"locus YGL173C, strain kem1, active compounds read low",1.03
same,normalized growth,"locus YGL227W, strain vid30, active compounds read low",1.02
same,normalized growth,"locus YGL240W, strain doc1, active compounds read low",1.02
same,normalized growth,"locus YGL248W, strain PDE1, active compounds read low",1.01
same,normalized growth,"locus YGL253W, strain hxk2, active compounds read low",1.04
same,normalized growth,"locus YGR078C, strain PAC10, active compounds read low",0.988
same,normalized growth,"locus YGR135W, strain pre9, active compounds read low",1
same,normalized growth,"locus YGR229C, strain SMI1, active compounds read low",0.851
same,normalized growth,"locus YGR252W, strain gcn5, active compounds read low",0.972
same,normalized growth,"locus YHR013C, strain ard1, active compounds read low",1.03
same,normalized growth,"locus YHR027C, strain rpn1, active compounds read low",1.01
same,normalized growth,"locus YHR030C, strain SLT2, active compounds read low",0.996 and 0.96
same,normalized growth,"locus YHR079C, strain IRE1 (second series), active compounds read low",0.996
same,normalized growth,"locus YHR079C, strain IRE1, active compounds read low",0.957
same,normalized growth,"locus YHR094C, strain hxt1, active compounds read low",0.995
same,normalized growth,"locus YHR129C, strain ARP1, active compounds read low",1.01
same,normalized growth,"locus YHR142W, strain chs7, active compounds read low",1.04
same,normalized growth,"locus YHR200W, strain rpn10, active compounds read low",0.998
same,normalized growth,"locus YIL066C, strain RNR3, active compounds read low",1.01
same,normalized growth,"locus YIL073C, strain SPO22, active compounds read low",1.07
same,normalized growth,"locus YIL125W, strain kgd1, active compounds read low",0.989
same,normalized growth,"locus YIR030C, strain dcg1, active compounds read low",0.996
same,normalized growth,"locus YJL092W, strain hpr5, active compounds read low",1.03
same,normalized growth,"locus YJL095W, strain BCK1 (second series), active compounds read low",1.01
same,normalized growth,"locus YJL095W, strain BCK1, active compounds read low",0.8 and 1.01
same,normalized growth,"locus YJL115W, strain asf1, active compounds read low",1.04
same,normalized growth,"locus YJL129C, strain trk1, active compounds read low",1.04
same,normalized growth,"locus YJL134W, strain LCB3, active compounds read low",1.01
same,normalized growth,"locus YJL154C, strain vps35, active compounds read low",1.03
same,normalized growth,"locus YJL164C, strain tpk1, active compounds read low",1.01
same,normalized growth,"locus YJL166W, strain qcr8, active compounds read low",1.01
same,normalized growth,"locus YJL168C, strain set2, active compounds read low",0.994
same,normalized growth,"locus YJL187C, strain SWE1 (second series), active compounds read low",0.997
same,normalized growth,"locus YJL187C, strain SWE1, active compounds read low",1.01
same,normalized growth,"locus YJR043C, strain POL32, active compounds read low",0.996
same,normalized growth,"locus YJR066W, strain TOR1, active compounds read low",0.93
